15-hLO-2 inh = 15-hLO-2 (ALOX15B) enzyme inhibition; O15296; purified 15hLO-2, xylenol orange hydroperoxide absorbance; Potency, µM (highest dose often 57.1 µM), for inactives: at the highest dose activity change, negative = inhibition, usual class: inhibitors; 110,000 compounds, 0.56% hits; AID 881; further: potency means the concentration at half of the fitted maximal effect; on the % scale 0 is the no-effect control and ±100 the full control effect; nearly all actives have a fitted effect of over 60% in size
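Purified human 15hLO-2 (50 nM final) preincubated with compounds 15 min at room temperature in 25 mM Hepes pH 7.5, 0.01% Triton X-100, then 45 uM arachidonic acid added for 90 min; hydroperoxide detected via ferrous/xylenol orange, 573/405 nm absorbance ratio.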
15-hLO inh = 15-hLO (ALOX15) enzyme inhibition; AID 887; P16050; Potency, µM (titrated, usually from 57.1 µM), for inactives: top-dose activity change, negative = inhibition, hits mostly inhibitors; purified 15hLO-1, xylenol orange hydroperoxide absorbance; 74,000 compounds, 1.4% hits; further: potency means the concentration at half of the fitted maximal effect; on the % scale 0 is the no-effect control and ±100 the full control effect; nearly all actives have a fitted effect of over 55% in size
Target sequence (P16050 whole entry, looked up): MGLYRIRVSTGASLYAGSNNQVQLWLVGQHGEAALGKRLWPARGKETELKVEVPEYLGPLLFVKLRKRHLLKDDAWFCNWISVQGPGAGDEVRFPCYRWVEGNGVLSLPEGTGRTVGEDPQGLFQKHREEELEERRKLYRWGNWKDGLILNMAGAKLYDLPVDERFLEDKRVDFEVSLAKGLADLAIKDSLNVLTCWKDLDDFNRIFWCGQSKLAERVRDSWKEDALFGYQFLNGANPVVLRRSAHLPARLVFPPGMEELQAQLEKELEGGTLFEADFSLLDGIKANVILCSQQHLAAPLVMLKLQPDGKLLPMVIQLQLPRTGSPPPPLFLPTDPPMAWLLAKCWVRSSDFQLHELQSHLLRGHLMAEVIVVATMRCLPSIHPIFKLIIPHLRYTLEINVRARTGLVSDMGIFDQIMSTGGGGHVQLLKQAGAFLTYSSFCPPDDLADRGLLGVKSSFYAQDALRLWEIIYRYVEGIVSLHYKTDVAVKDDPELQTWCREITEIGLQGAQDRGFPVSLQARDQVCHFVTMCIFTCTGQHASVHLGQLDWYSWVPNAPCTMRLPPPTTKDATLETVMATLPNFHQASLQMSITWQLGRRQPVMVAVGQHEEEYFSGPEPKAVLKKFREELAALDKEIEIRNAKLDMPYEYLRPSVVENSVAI
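Quantitative HTS in 25 mM Hepes pH 7.5 containing 0.01% Triton X-100: human 15hLO-1 at 40 nM, arachidonic acid at 50 uM, 6 min turnover. Product quantified via ferrous oxidation/xylenol orange, 573:405 nm absorbance ratio.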
BRCT PPI green = blocks human BRCA1 BRCT binding to phosphopeptide, green readout. 75,000 compounds, 0.05% hits. BRCA1 BRCT-phosphopeptide binding, green fluorescence polarization. AID 875. Potency, µM (highest dose often 76.9 µM), for inactives: top-dose activity change, negative = inhibition, most hits filed as inhibitors;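 further: potency means the concentration at half of the fitted maximal effect; plate controls were peptide without protein for full effect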
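Compounds were incubated for 12 min at room temperature with a complex of 100 nM fluorescein-tagged pBACH1 decapeptide and 250 nM His-tagged BRCT protein. Buffer was phosphate pH 7.3 with EDTA, DTT and Tween 20. Disruption of binding lowers the polarization signal.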
BRCT inh red = BRCT-phosphoprotein interaction inhibition (red fluorophore); P38398; Potency, µM (doses to about 76.9 µM), without a hit: at the top dose activity change, negative = inhibition, hits mostly inhibitors; 75,000 compounds, 0.03% hits; BRCT-phosphopeptide binding, red fluorescence polarization; further: on the % scale 0 is the no-effect control and ±100 the full control effect
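Rhodamine-labelled pBACH1 10-mer (100 nM) bound to BRCT domain (100 nM) at pH 7.3; compounds incubated 12 min room temperature, polarization read. Free peptide defines full inhibition; unlabelled decapeptide titrated as control.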
YjeE inh = displaces an ADP probe from E. coli YjeE (TsaE) | Potency, µM | 71,000 compounds, 0.05% hits | purified YjeE enzyme, qHTS inhibition assay | P0AF67 | AID 605
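Fluorescence polarization of a BODIPY Texas Red–ADP probe (2 uM) bound to purified YjeE (10 uM) was read after 15 min room-temperature incubation with compounds. Loss of polarization marks inhibitors; ADP serves as titrated control.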
DNA Pol III inh = blocks replication by bacterial DNA polymerase III holoenzyme; Potency, µM (doses to about 57.1 µM), without a hit: at the top dose activity change, negative = inhibition; 71,000 compounds, 0.25% hits; AID 603; reconstituted DNA polymerase III holoenzyme replication, biochemical; further: potency means the concentration at half of the fitted maximal effect; on the % scale 0 is the no-effect control and ±100 the full control effect
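Reconstituted *E. coli* holoenzyme (0.35 nM Pol III, 1 nM beta, 154 nM SSB, 2 nM primase) was preincubated with compound for 15 min at RT. Synthesis on 1.4 nM ssM13Gori ran 35 min, then was stopped with PicoGreen/EDTA and read as dsDNA fluorescence.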
Starred values were filed as active, the others as inactive; i = inactive; ? = inconclusive; · = not tested or not shown; ! = repeats disagree; [ ] = remark or other dose. This excerpt belongs to a sample that is enriched for hits. The call rests on the fitted dose curve; in most records, active means well fitted curve in the direction sought with a large enough effect; inconclusive means small, poorly fitted or top-dose-only effect, or another doubt; inactive means no such curve, though single readings can be large; an effect the other way counts as inactive or inconclusive.

SMILES | 15-hLO-2 inh | 15-hLO inh | BRCT PPI green | BRCT inh red | YjeE inh | DNA Pol III inh
CC(=O)Nc1sc(NC(=O)c2ccc(Cl)cc2)nc1-c1cccs1 | -7.7% | · | · | · | · | ·
O=C(c1ccc2nc(-c3ccco3)c(-c3ccco3)nc2c1)N1CCN(c2ccccc2)CC1 | 4.7%[2.29 µM] | 3.16µM* | -12.0% | -17.8% | i | 1.5%
S=c1ccss1 | ? | 7.94µM* | -2.3% | 2.1% | · | ·
CCN(CCO)C[C@H]1CCC[C@H]2CCCC[C@@H]21 | 2.4%[11.4 µM] | -6.1%[11.4 µM] | 1.4%[15.4 µM] | 2.4%[15.4 µM] | i | -12.6%[11.4 µM]
C[C@H](N)C1CCC(C(=O)Nc2ccncc2)CC1 (stereo partly drawn) | 8.8% | -2.4% | -2.2% | -1.8% | i | -6.8%
CO[C@H]1COC(=O)[C@@H](CCSC)NC(=O)C/C=C\[C@@H](C)COC(=O)[C@@H](OCc2ccccc2)/C=C\[C@@H]1C | · | 0.3%[11.4 µM] | -0.8%[15.4 µM] | 0.9%[15.4 µM] | · | ·
CCOC(=O)c1c(C)nc2c(c1-c1cc(OC)ccc1OC)C(=O)c1ccccc1-2 | 9.0% | · | · | · | · | ·
O=C(OCC#CCSc1nnc(-c2ccc(Br)cc2)o1)c1ccco1 | -11.6% | 3.16µM* | 0.5% | 1.8% | i | 5.7%
C=Cc1c(C)/c2[n-]/c1=C\c1[n-]c(c(CC)c1C)/C=c1\[n-]c3c(c1C)C(=O)C(C(=O)[O-])C=3c1[n-]c(c(C)c1CCC(=O)[O-])\C=2.[Cu].[Na+].[Na+] (stereo not drawn) | 7.94µM* | 6.31µM* | -2.1%[3.08 µM] | ? | · | ·
O=C1CCCC2=C1C(c1ccco1)Nc1ccc3ccccc3c12 (stereo not drawn) | ? | ? | -3.6% | -5.4% | i | 25.1µM*
O=C(Cc1ccc(Cl)cc1)Nc1ccc(-c2nnc(-c3ccco3)o2)cc1 | -13.6% | -9.4% | 2.0% | -0.1% | i | 20µM*
CCc1ccccc1O | -1.8% | -2.5% | -0.6% | 1.1% | i | -7.1%
C[C@@]1(C(=O)O)NCCc2cc(O)c(O)cc21 | -2.1% | 43.5%[25.6 µM] | -0.7% | -1.4% | i | 7.94µM*
O=C(Nc1ccc(N2CCOCC2)cc1)Nc1ccc2nc(-c3ccco3)c(-c3ccco3)nc2c1 | · | 3.98µM* | -0.3% | -0.4% | i | -5.8%
CN(C)c1ccc(N=Cc2ccco2)cc1 | 31.6µM* | ? | 0.2% | -0.8% | i | -0.1%
COC(=O)Nc1sc2c(c1C(N)=O)CCCCCC2 | -6.6% | 12.6µM* | -1.1% | -0.4% | i | -8.2%
CCC(C)O (stereo not drawn) | 11.2% | 4.5% | 1.1% | 1.2% | i | 0.0%
O=C(Nc1ccc(C(=O)Nc2ccc(C(=O)Nc3ccc(S(=O)(=O)O)c4cc(S(=O)(=O)O)cc(S(=O)(=O)O)c34)cc2)cc1)Nc1ccc(C(=O)Nc2ccc(C(=O)Nc3ccc(S(=O)(=O)O)c4cc(S(=O)(=O)O)cc(S(=O)(=O)O)c34)cc2)cc1 | 36.0% | ? | -7.8% | 56.1% | i | 31.6µM*
COc1ccc(CC[N@+]2(C)COc3cc4oc(=O)cc(C)c4cc3C2)cc1OC | -0.7%[11.4 µM] | 8.4%[11.4 µM] | -0.7%[15.4 µM] | 0.7%[15.4 µM] | i | -1.7%[11.4 µM]
N#Cc1c(-c2ccco2)cc(C2CC2)nc1SCC(=O)c1ccccc1 | -11.1% | 15.8µM* | 6.9% | -0.9% | i | -2.1%
Nc1ncnc2c1nc(Br)n2[C@@H]1O[C@H]2COP(=O)(O)O[C@@H]2[C@H]1O | -2.7% | 7.1% | -1.3% | -2.4% | i | -3.0%
O=c1c(-c2cc(F)cc(F)c2)nc2cnc(N3CCNCC3)nc2n1Cc1ccc(F)cc1 | 48.7% | -10.4% | 1.7% | 0.7% | ? | 1.2%
CCCCCCCCCCCCCCCC(=O)NC[C@@H](COP(=O)([O-])OCC[N+](C)(C)C)OCC | -21.0% | 46.1% | -3.2% | -5.0% | i | -2.6%
Cc1nc(NC2CCCCC2)c2nc(-c3ccccc3)n(CCN3CCCCC3)c2n1 | 38.4% | ? | 0.9% | -0.4% | i | -4.2%
Cn1c(=O)c2c(ncn2CN2CCN(Cn3cnc4c3c(=O)n(C)c(=O)n4C)CC2)n(C)c1=O | -6.2%[11.4 µM] | 13.7%[11.4 µM] | -0.6%[15.4 µM] | -0.1%[15.4 µM] | i | -11.8%[11.4 µM]
CCCCC/C=C\C[C@H](O)/C=C\c1cccc(C[C@H](O)CCCCO)n1 | -18.9% | 20µM* | 2.6% | -1.3% | i | -2.9%
O=C(O)c1c(-c2c3ccc(=O)cc-3oc3cc(O)ccc23)cc2ccccc2c1-c1ccccc1 | -8.9%[11.4 µM] | 13.1%[11.4 µM] | -0.7%[15.4 µM] | -0.2%[15.4 µM] | i | -11.2%[11.4 µM]
